Source: PubChem BioAssay (NCATS)
Inconclusive results are not listed. A number with no mark means an inactive call. Activity calls are given as the source filed them. Calls come from the whole dose curve; as a rule, active = well fitted inhibition curve with a large enough effect; inconclusive = small, poorly fitted or top-dose-only effect; inactive = flat fitted curve, though single readings scatter.

What was measured:
CRL-7250 = normal cell line; test: Cytotoxic Profiling of Annotated Libraries Using Quantitative High-Throughput Screening (AID 1296008); conditions: Five cell lines viability, CellTiter-Glo ATP luminescence, 48-72 h; max response: active compounds read low; note: nearly all actives have a fitted effect of over 60% in size
In short: (§1)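 Compounds were pin-transferred onto cells and incubated 48 or 72 hr at 37 degree Celsius, 95% humidity. CellTiter-Glo was added, plates sat 10 min at room temperature, then ATP-coupled luminescence was imaged as the viability read-out.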

HEK293 = test: as above; conditions: Five cell lines viability, CellTiter-Glo ATP luminescence, 48-72 h; max response: active compounds read low
In short: as §1
% is set by controls: 0 for no effect and ±100 for the full control effect; potency is the fitted concentration of half-maximal effect.

Row | Structure (SMILES) | max response (CRL-7250) | max response (HEK293) | Potency (CRL-7250)
1 | CC(=O)NC1C(OC(C)(C)C2CCC3(C)C=C(C4CCC5C4(C)CC(O)C4OC(C(C)(C)O)CCC45C)CCC3O2)OC(CO)C(O)C1O (stereo not drawn) | 0.702% | -2.64% | 
2 | C/C=C(\C)C(=O)OCC1OC(OC2OC(COC(=O)/C(C)=C/C)C(OC3OC(CO)C(OC(=O)/C(C)=C/C)C(OC(=O)/C(C)=C/C)C3O)C(O)C2O)C(O)C(O)C1OC1OC(CO)C(OC(=O)/C(C)=C/C)C(OC(=O)/C(C)=C/C)C1O (stereo not drawn) | -8.02% | -7.34% | 
3 | C=CC(C)(O)C(O)CC1C(C)(O)C(O)C(O)C2C(C)(C)CCCC21C (stereo not drawn) | 1.81% | -10.3% | 
4 | CC1(c2nc3c(C(N)=O)cccc3[nH]2)CCCN1 (stereo not drawn) | -7.72% | -22.9% | 
5 | C=C1C(OC(C)=O)CCC2(C)CC3(OC)OC(=O)C(C)=C3CC12 (stereo not drawn) | -3.85% | -22.9% | 
6 | CC(=O)N1CCN(Cc2ccc([C@H](C)Nc3nccc(N4C(=O)OC[C@@H]4C(C)C)n3)cc2)CC1 |  | -108% | 920 nM (active)
7 | CC(=O)OC[C@]12[C@H](OC(C)=O)C(=O)[C@@H]3[C@@H](OC(C)=O)[C@@]14O[C@@]3(C)COC(=O)c1cccnc1[C@@H](C)[C@H](C)C(=O)O[C@@H]([C@H](O)[C@@H]2OC(C)=O)[C@]4(C)O | 0.341% | -0.596% | 
8 | CC1(C)CC2C(O)c3cocc3CC(C)(O)C2C1 (stereo not drawn) | 0.847% | 3.14% | 
9 | CN1C2CCC1CC(OC(=O)[C@H](CO)c1ccccc1)C2 (stereo partly drawn) | 0.824% | -10.6% | 
